According to PubChem BioAssay (Tox21):
Inconclusive results are not listed. The source made the active and inactive calls. Unless noted, the call rests on the fitted dose curve; in most records, active means well fitted curve in the direction sought with a large enough effect in the repeat runs; inconclusive means weak or mixed curves; inactive means no such curve, though single readings can be large; an effect the other way counts as inactive or inconclusive.

How the values were obtained:
[1] = qHTS assay for small molecules that induce genotoxicity in human embryonic kidney cells expressing luciferase-tagged ATAD5 (AID 651632); conditions: HEK293T ATAD5-luciferase induction, 16 h; series mostly up to 83.3 µM; further: nearly all actives have a fitted effect of over 15% in size
Procedure, shortened: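 Luminescence read-out: after 16 hr compound exposure at 37C, ATAD5-luciferase HEK293T cells received Amplite, 30 min RT, then CCD imaging. A rise in signal marks genotoxic stress.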

[2] = qHTS assay for small molecule agonists of the p53 signaling pathway - cell viability (AID 651633; calls by dose curve;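 further: p53RE-bla HCT reporter cells with a stable beta-lactamase p53 reporter; nearly all actives have a fitted effect of over 30% in size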); conditions: p53RE-bla HCT-116 viability, ATP luminescence, 16 h; series mostly up to 83.3 µM
Procedure, shortened: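 p53RE-bla cells, seeded at 4,000 per well and rested 5 h at 37 C/5% CO2, received compounds in DMSO for 16 h at 37 C. CellTiter-Glo was then added, and luminescence was read after 30 min at room temperature to gauge cytotoxicity.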

[3] = qHTS assay for small molecules that induce genotoxicity in human embryonic kidney cells expressing luciferase-tagged ATAD5 - cell viability (AID 651634; calls by dose curve; further: nearly all actives have a fitted effect of over 25% in size); conditions: HEK293T ATAD5-luc cells viability, CellTiter-Fluor, 15.5 h; series mostly up to 83.3 µM
Procedure, shortened: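 HEK293T ATAD5-luc cells, 2,000/well; compound 15.5 hr, 37C/5% CO2; CellTiter-Fluor 30 min, 37C; fluorescence read.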

[4] = qHTS assay for small molecule disruptors of the mitochondrial membrane potential - cell viability (AID 720634; calls by dose curve;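 further: human HepG2 liver cancer cells; nearly all actives have a fitted effect of over 20% in size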); conditions: HepG2 viability, ATP luminescence (CellTiter-Glo), 1 h; series mostly up to 83.2 µM
Procedure, shortened: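 Luminescence from CellTiter-Glo (ATP content) gave viability in HepG2 cells, read in the same wells as the MMP dye assay after 1 hr compound exposure at 37 C.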

[5] = qHTS assay for small molecule disruptors of the mitochondrial membrane potential (AID 720635); conditions: HepG2 mitochondrial membrane potential, Mito-MPS dye ratio; series mostly up to 83.2 µM
Procedure, shortened: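 HepG2 cells (2,000/well) attached overnight at 37C, then took compound for 1 hr at 37C, 5% CO2. Mito-MPS dye was added for 30 min; fluorescence was read at 490/535 nm (monomers) and 540/590 nm (aggregates).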

[6] = qHTS assay to test for compound auto fluorescence at 590 nm (red) in HepG2 cells (AID 720674); conditions: HepG2 autofluorescence, red 540/590 nm, 1 h; series mostly up to 46 µM
Procedure, shortened: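 Intrinsic compound fluorescence in the red window (Ex/Em 540/590 nm) is measured in attached HepG2 cells exposed for 1 hr, DMSO vehicle as baseline, benchmarked to Rose Bengal sodium.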

[7] = qHTS assay to test for compound auto fluorescence at 535 nm (green) in HepG2 cells (AID 720675); conditions: green autofluorescence 485/535 nm, 1 h; series mostly up to 46 µM
[8] = qHTS assay to test for compound auto fluorescence at 460 nm (blue) in HEK293 cells (AID 720678); conditions: blue autofluorescence 405/460 nm; series mostly up to 46 µM
Procedure, shortened: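 Auto fluorescence in the blue band was quantified as triamterene equivalency. HEK293 cells were seeded at 2,000/well, dosed after a 4-5 hr attachment, and kept overnight at 37C before the 405/460 nm reading.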

[9] = qHTS assay to test for compound auto fluorescence at 590 nm (red) in HEK293 cells (AID 720679); conditions: red autofluorescence 540/590 nm; series mostly up to 46 µM
Procedure, shortened: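 Autofluorescence equivalency to Rose Bengal sodium, 540/590nm, in HEK293 cells exposed overnight to 23 nL compound per well.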

Measured: Potency

CCN(CC)CCOC(=O)c1ccc(N)cc1Cl
inactive: all assays above

CCCCCC(O)/C=C/C=O (configuration not stated)
inactive: all assays above

CC(C)CCCC(C)NC(C)C (configuration not stated)
inactive: all assays above
